{"source": "PubChem BioAssay", "note": "Values joined by “and” are separate entries in the source; they are usually repeats but may differ in a detail not shown here. Identical values can stand only once. Where a structure was tested more than once in an assay, its records may differ in their call. Active and inactive are the calls of the source. Cut-off read from the data, not from the text of the source: active = parasite load remaining mostly below about 12% (no sharp cut-off); inactive = mostly above about 10%. Peptide text beside a SMILES is read from it.", "data": [{"test": "liver-stage malaria parasite growth inhibition, primary screen, cell-based, HepG2, luciferase luminescence, HepG2 viability (AID 624349);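 note: 100% = mean of DMSO negative control wells on the same plate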", "settings": "P. berghei liver stage in HepG2, luciferase luminescence, concentration not given here; parasite load remaining: stronger effect = lower value; viability: measured here: HepG2 viability without parasites", "values": [{"compound": "Cc1cc(C)cc(OCC2CNC(=O)O2)c1", "note": "(stereo unspecified)", "parasite load remaining": "135% (inactive) and 58.1% (inactive)", "viability": "90% and 111%"}, {"compound": "Cn1c(=O)c2c(ncn2CCO)n(C)c1=O", "parasite load remaining": "29.7% (inactive) and 108% (inactive)", "viability": "47.6% and 91.1%"}, {"compound": "CCN1CCN(C(=O)N[C@@H](C(=O)N[C@@H]2C(=O)N3C(C(=O)O)=C(CSc4nnnn4C)CS[C@H]23)c2ccc(O)cc2)C(=O)C1=O", "parasite load remaining": "48.8% (inactive) and 79.5% (inactive) and 21.1% (inactive)", "viability": "114% and 80.3% and 69%"}, {"compound": "CC(C)N=C(N)/N=C(\\N)Nc1ccc(Cl)cc1", "parasite load remaining": "38.3% (inactive) and -0.12% (active)", "viability": "66.1% and 93.4%"}, {"compound": "CCOC(=O)NNc1nncc2ccccc12", "parasite load remaining": "44.2% (inactive) and 101% (inactive) and 89.6% (inactive)", "viability": "43.6% and 65.7% and 90.2%"}, {"compound": "CCC(Cc1c(I)cc(I)c(N)c1I)C(=O)O", "note": "(stereo unspecified)", "parasite load remaining": "85.1% (inactive) and 170% (inactive) and 66.3% (inactive)", "viability": "78.9% and 86.3% and 103%"}, {"compound": "O=C(O)c1ccccc1O", "parasite load remaining": "90.3% (inactive) and 39.7% (inactive)", "viability": "79.5% and 93.6%"}, {"compound": "Cc1ccc(C(=O)C(C)CN2CCCCC2)cc1", "note": "(stereo unspecified)", "parasite load remaining": "97.6% (inactive)", "viability": "70.5%"}, {"compound": "CC(Cc1cccc(C(F)(F)F)c1)NCCOC(=O)c1ccccc1", "note": "(stereo unspecified)", "parasite load remaining": "112% (inactive) and 111% (inactive) and 72.4% (inactive)", "viability": "102% and 77% and 73.5%"}, {"compound": "COc1c2occc2c(OC)c2c(=O)cc(C)oc12", "parasite load remaining": "32.5% (inactive) and 95.1% (inactive)", "viability": "48.9% and 88.8%"}, {"compound": "CC(=O)NCCCCCC(=O)O", "parasite load remaining": "132% (inactive)", "viability": "98.6%"}, {"compound": "C[N+]12CCC(CC1)C(OC(=O)C(O)(c1ccccc1)c1ccccc1)C2", "note": "(stereo unspecified)", "parasite load remaining": "89.9% (inactive) and 72% (inactive) and 63.2% (inactive)", "viability": "98.6% and 73% and 99.2%"}, {"compound": "CC(C)(Oc1ccc(Cl)cc1)C(=O)O", "parasite load remaining": "91.8% (inactive) and 94% (inactive)", "viability": "98.7% and 75.8%"}, {"compound": "CCN(CC)CCOc1ccc(/C(=C(\\Cl)c2ccccc2)c2ccccc2)cc1", "parasite load remaining": "16% (inactive) and 5.06% (inactive)", "viability": "73.6% and 90.4%"}, {"compound": "COc1ccc2cc1Oc1ccc(cc1)C[C@H]1c3c(cc4c(c3Oc3cc5c(cc3OC)CCN(C)[C@@H]5C2)OCO4)CCN1C", "parasite load remaining": "105% (inactive)", "viability": "82.3%"}, {"compound": "COc1cc(NS(=O)(=O)c2ccc(N)cc2)ncn1", "parasite load remaining": "84.2% (inactive) and 61.4% (inactive) and 48% (inactive)", "viability": "97.9% and 64.7% and 90.8%"}, {"compound": "NC(=O)NC(=O)Cc1ccccc1", "parasite load remaining": "87.8% (inactive) and 56.5% (inactive)", "viability": "68% and 92%"}, {"compound": "Cc1cc(O)cc(C)c1Cl", "parasite load remaining": "69.1% (inactive) and 37.2% (inactive)", "viability": "76.7% and 78.6%"}, {"compound": "CC(C(=O)O)c1ccc(C(=O)c2cccs2)cc1", "note": "(stereo unspecified)", "parasite load remaining": "81.3% (inactive) and 117% (inactive) and 42.2% (inactive)", "viability": "105% and 68.4% and 94.1%"}, {"compound": "Oc1c(Cl)cc(Cl)cc1Sc1cc(Cl)cc(Cl)c1O", "parasite load remaining": "21.9% (inactive) and 0.17% (inactive)", "viability": "65.4% and 70%"}, {"compound": "CCCCC(CC)CN1CN(CC(CC)CCCC)CC(C)(N)C1", "note": "(stereo unspecified)", "parasite load remaining": "136% (inactive) and 95.8% (inactive) and 66.4% (inactive)", "viability": "98.8% and 69.2% and 87.2%"}, {"compound": "Nc1nc(=S)c2[nH]cnc2[nH]1", "parasite load remaining": "146% (inactive) and 64.9% (inactive)", "viability": "48.2% and 41.8%"}, {"compound": "Nc1ccc(C(=O)O)cc1", "parasite load remaining": "102% (inactive) and 75.6% (inactive)", "viability": "74.3% and 91.3%"}, {"compound": "CC(C(=O)O)c1ccc2c(c1)[nH]c1ccc(Cl)cc12", "note": "(stereo unspecified)", "parasite load remaining": "138% (inactive) and 52% (inactive)", "viability": "73.1% and 91.7%"}, {"compound": "CO[C@@]1(NC(=O)C(C(=O)O)c2ccc(O)cc2)C(=O)N2C(C(=O)O)=C(CSc3nnnn3C)CO[C@@H]21", "note": "(stereo partly specified)", "parasite load remaining": "95.7% (inactive) and 71.7% (inactive)", "viability": "77.5% and 90.5%"}, {"compound": "CC1=C(C(=O)O)N2C(=O)[C@@H](NC(=O)[C@H](N)c3ccc(O)cc3)[C@H]2SC1", "parasite load remaining": "116% (inactive) and 83.6% (inactive)", "viability": "96.4% and 77.7%"}, {"compound": "Nc1ccc(C(=O)Oc2ccccc2)c(O)c1", "parasite load remaining": "67.6% (inactive)", "viability": "172%"}, {"compound": "NC[C@H]1O[C@H](O[C@H]2[C@H](O)[C@@H](O[C@H]3O[C@H](CO)[C@@H](O)[C@H](N)[C@H]3O)[C@H](N)C[C@@H]2N)[C@H](N)[C@@H](O)[C@@H]1O", "parasite load remaining": "95.5% (inactive) and 56.4% (inactive)", "viability": "69.4% and 85.5%"}, {"compound": "Nc1ccc(S(=O)(=O)Nc2ccc(Cl)nn2)cc1", "parasite load remaining": "128% (inactive) and 127% (inactive) and 54.3% (inactive)", "viability": "105% and 69.3% and 92.4%"}, {"compound": "CCN(CC)C(=O)c1cccc(C)c1", "parasite load remaining": "18.9% (inactive)", "viability": "97.4%"}, {"compound": "CN1C(C)(C)CCCC1(C)C", "parasite load remaining": "91.5% (inactive) and 53.1% (inactive)", "viability": "99.3% and 92.2%"}, {"compound": "COC(=O)[C@H](Cc1ccccc1)NC(=O)[C@@H](N)CC(=O)O", "note": "(H-Asp-Phe-OMe)", "parasite load remaining": "156% (inactive) and 74.6% (inactive)", "viability": "84.2% and 212%"}, {"compound": "CCOC(N)=O", "parasite load remaining": "148% (inactive) and 51.2% (inactive)", "viability": "85% and 96.6%"}, {"compound": "CCCCOc1ccc(OCCCN2CCOCC2)cc1", "parasite load remaining": "92% (inactive) and 117% (inactive) and 30.7% (inactive)", "viability": "109% and 67.4% and 85.2%"}, {"compound": "Oc1c(Br)cc(Br)c2cccnc12", "parasite load remaining": "81.4% (inactive)", "viability": "68.8%"}, {"compound": "Cc1cc2cc3c(C)cc(=O)oc3c(C)c2o1", "parasite load remaining": "179% (inactive) and 284% (inactive) and 171% (inactive)", "viability": "95.9% and 75.4% and 91.9%"}, {"compound": "Nc1ccc(C(=O)NCC(=O)O)cc1", "parasite load remaining": "103% (inactive) and 157% (inactive) and 40.5% (inactive)", "viability": "101% and 82% and 89.7%"}, {"compound": "CCCCCN(C)CCC(O)(P(=O)(O)O)P(=O)(O)O", "parasite load remaining": "28% (inactive)", "viability": "76.5%"}]}]}
